# In PubChem BioAssay (EPA / NIEHS):
# Activity calls are given as the source filed them. Rule for the calls: active = hit-call score of the fitted dose curve at least 0.9, where 1 is the maximum; inactive = score below 0.9.
# Read-out: Transforming growth factor beta 1 (TGFb1), TGFB1 (gene 7040)
# Test: BSK_KF3CT_TGFb1: BioMAP Diversity Plus: KF3CT Assay for Transforming growth factor beta 1 (TGFb1) Biomarker Activity (AID 2283072)
# Conditions: primary human keratinocytes with fibroblasts; actives raise or lower the signal
# Experimental: BSK_KF3CT is a cell-based, multiplexed-readout assay that uses keratinocytes and foreskin fibroblasts, a human skin primary cell co-culture, with measurements taken at 24 hours after chemical dosing in a 96-well plate.BSK_KF3CT_TGFb1 is an assay component measured in the BSK_KF3CT assay. It measures TGF-b1 antibody related to regulation of gene expression using ELISA technology.Data from the assay component BSK_KF3CT_TGFb1 was analyzed into 1 assay endpoint. This assay endpoint, BSK_KF3CT_TGFb1, was analyzed with bidirectional fitting relative to DMSO as the negative control and baseline of activity. Using a type of binding reporter, gain or loss-of-signal activity can be used to understand changes in the signaling as they relate to the gene TGFB1. Furthermore, this assay endpoint can be referred to as a primary readout, because this assay has produced multiple assay endpoints where this one serves a signaling function. To generalize the intended target to other relatable targets, this assay endpoint is annotated to the growth factor intended target family, where the subfamily is transforming growth factor beta.
# The levels of cell surface (or secreted, indicated by the prefix "s") biomarker endpoints were measured by ELISA. Overt cytotoxicity to cells in confluent adherent cultures (all systems other than the BT system) was assessed by measuring total protein levels using sulforhodamine B (SRB) staining in parallel cultures at the time of biomarker measurements, indicated as SRB endpoints. For proliferation assays for adherent cell types, individual cell types are cultured at sub-confluence and relative cell numbers quantified by SRB staining at time points optimized for each system (48 h: 3C and CASM3C systems; 72 h: BT and HDF3CGF systems; 96 h: SAg system). SRB was performed by staining cells with 0.1% SRB after fixation with 10% TCA and reading wells at 560 nm.Viability and proliferation of PBMC (T cells) was quantified by Alamar Blue reduction for the SAg and BT systems. For PBMC viability (referred to as PBMC Cytotoxicity within the assay endpoint names), cells were plated (75,000/well in a 96-well plate) and then chemical samples added for 1 h before addition of activators, SEB and TSST-1 (20 ng/mL final concentration each). Cells were incubated for 90 h. Then, Alamar Blue (20 uL/well) (Invitrogen, Cat DAL1100) was added for 6 h, and the plates were read with a fluorescence microplate reader at 546/580 nm (excitation/emission). For PBMC proliferation, cells were plated and activated as above but incubated for only 16 h prior to addition of Alamar Blue. Plates were read after 6 h.
Structure (SMILES),outcome,AC50
Nc1ccc(N=Nc2ccccc2)cc1,inactive,
OCCCBr,inactive,
CCN(CC)CCO,inactive,
Nc1cc(Cl)cc(C(=O)O)c1Cl,inactive,
CCC[CH2][Sn]([Cl])([CH2]CCC)[CH2]CCC,,0.692 µM (active)
CC(C)(OOC(C)(C)c1ccccc1)c1ccccc1,inactive,
CCCCC(CC)COC(=O)c1ccc(C(=O)OCC(CC)CCCC)c(C(=O)OCC(CC)CCCC)c1 (stereo not given),inactive,
CCC12COCN1COC2,inactive,
CCCSC(=O)N(CCC)CCC,inactive,
Clc1ccc(C(c2ccc(Cl)cc2)C(Cl)Cl)cc1,,9.57 µM (active)
Cc1ccc(N)cc1,inactive,
CCNS(=O)(=O)C(F)(F)C(F)(F)C(F)(F)C(F)(F)C(F)(F)C(F)(F)C(F)(F)C(F)(F)F,,19.3 µM (active)
CCCCCCCCCCCCCN1CC(C)OC(C)C1 (stereo not given),inactive,
O=Cc1ccco1,inactive,
O=P(OCCCl)(OCCCl)OCCCl,inactive,
CN(C)C(=O)Nc1ccc(Cl)cc1,inactive,
c1ccc(C2CO2)cc1 (stereo not given),inactive,
CCC(C)c1ccc(O)cc1 (stereo not given),inactive,
C=CCc1ccc2c(c1)OCO2,inactive,
COP(=S)(OC)SCN1C(=O)c2ccccc2C1=O,inactive,

Structure (SMILES),outcome,AC50
CC(C)N(Cc1ccccc1)C(=O)C(C)(C)C,inactive,
COC(=O)Nc1nc2ccccc2[nH]1,inactive,
Cc1cc(N=Nc2ccccc2C)ccc1N,,28.5 µM (active)
O=[N+]([O-])c1ccc(Oc2ccc(Cl)cc2Cl)cc1,inactive,
CN(C)c1ccccc1,inactive,
[Cl-].[Cl-].[Hg+2],,7.74 µM (active)
CC(C)(C)C(O)(CCc1ccc(Cl)cc1)Cn1cncn1 (stereo not given),inactive,
Nc1ccc([N+](=O)[O-])cc1,inactive,
Nc1ccc(Oc2ccc(N)cc2)cc1,inactive,
Cc1cccc(N)c1N,inactive,
O=[N+]([O-])C(Br)(CO)CO,,32 µM (active)
c1ccc(NNc2ccccc2)cc1,inactive,
C1=Cc2cccc3cccc1c23,inactive,
Clc1ccc(Cl)c(Cl)c1,inactive,
COC(=O)c1ccccc1N,inactive,
c1ccc2c(c1)oc1ccccc12,inactive,
O=C1CCCO1,inactive,
CN(C)c1ccc(C(=O)c2ccc(N(C)C)cc2)cc1,,5.11 µM (active)
CCCCCCCCOC(=O)c1ccc(C(=O)OCCCCCCCC)c(C(=O)OCCCCCCCC)c1,inactive,
[O-][Cl+]O,inactive,
